Experimental data reported in PubChem BioAssay.

Test: CREB reporter modulators without forskolin, primary screen, cell-based, PC12, CRE-LacZ reporter, unstimulated (AID 1145)
Settings: no forskolin, luminescence, 4.5 h, higher = more signal, called active from +8 up or from −8 down

z-score, inactive:
CC(=O)NCCCC[C@@H]1NC(=O)[C@@H]2C[C@H](C(=O)NCCCCCCN)[C@H](c3cccc(OCCO)c3)N2C1=O -0.13
COc1ccc([Si](C)(C)[C@H]2[C@H](CCO)O[C@@]3(C(=O)N(Cc4ccc(N5C(=O)c6ccccc6Oc6ccccc65)cc4)c4ccccc43)[C@@H]2C)cc1 0.222
CCCCC=C[C@@H](NC(=O)c1ccccc1)c1ccccc1 0.969
COCCOC(=O)N1C(=O)[C@@]2(c3cc(C#CC4=CCCCC4)ccc31)[C@H](C(=O)N1CCCCCCC1)[C@H]1C(=O)O[C@H](c3ccccc3)[C@H](c3ccccc3)N1[C@@H]2c1ccc(OCCO)cc1 -0.199
COCCOC(=O)N1C(=O)[C@@]2(c3cc(C#CCNC(N)=O)ccc31)[C@H](c1ccc(O)cc1)N1[C@H](c3ccccc3)[C@H](c3ccccc3)OC(=O)[C@H]1[C@@H]2C(=O)N1CCN(c2ncccn2)CC1 -0.589
COCCOC(=O)N1C(=O)[C@@]2(c3cc(C#CCCO)ccc31)[C@H](c1ccccc1OCCO)N1[C@H](c3ccccc3)[C@H](c3ccccc3)OC(=O)[C@H]1[C@@H]2C(=O)N1CCCCCCC1 -1.15
CC(=O)N1CC(C(O)C2C=CC3C(=O)NC(=O)C3N2Nc2ccc(Cl)cc2Cl)c2ccccc21 (stereo not drawn) 1.21
COc1cc2c(cc1OC)CN(C(=O)[C@@H]1[C@H]3C(=O)O[C@H](c4ccccc4)[C@H](c4ccccc4)N3[C@H](c3ccc(O)cc3)[C@@]13C(=O)Nc1ccc(C#CCCO)cc13)CC2 -0.878
NCCCCCNC(=O)[C@H]1C[C@H]2C(=O)N[C@@H](Cc3ccccc3)C(=O)N2[C@H]1c1ccc(O)cc1 0.0124
CC(C)OC(=O)CC(=O)CC(O)c1ccc([N+](=O)[O-])cc1 (stereo not drawn) 1.03
CCCNC(=O)[C@@]1(C)c2ccccc2C(=O)N(Cc2ccccc2)[C@H]1c1ccc(CO)cc1 0.0924
COC(=O)[C@@]1(Cc2ccc(OC)cc2)[C@H]2c3cc(C(=O)N4CCCC4)n(Cc4cc(C)n(C)n4)c3C[C@H]2CN1C(=O)c1ccccc1 -0.375
C=CCC(OC(C)=O)[C@@H]1[C@@H](N(Cc2ccc(-c3cccc(C(F)(F)F)c3)o2)C(=O)c2ccc(C)cc2)c2cc(OCCCO)ccc2N1C(=O)Cc1ccc(OC)cc1 (stereo partly drawn) -0.477
CC(=O)n1cc(C(O)C2C=CC3C(=O)N(c4ccccc4)C(=O)C3N2Nc2ccc(C(C)C)cc2)c2ccccc21 (stereo not drawn) 0.24
C=CCC(OC(C)=O)[C@@H]1[C@@H](N(Cc2ccc(-c3ccccc3)cc2)C(=O)c2ccc(C)cc2)c2cc(OCCCO)ccc2N1C(=O)Cc1ccc2ccccc2c1 (stereo partly drawn) 1.66
COc1cc(C(O)C2C=CC3C(=O)N(Cc4ccccc4)C(=O)C3N2n2cnnc2)cc(OC)c1OC (stereo not drawn) 0.636
COc1ccc(C(=O)Nc2cccc(CN3C(=O)[C@@]4(O[C@@H](CC(=O)N(CCO)Cc5ccccc5)[C@H]([Si](C)(C)c5ccc(OC)cc5)[C@H]4C)c4ccccc43)c2)cc1 3.3
C=CCC(OC(C)=O)[C@@H]1[C@@H](N(Cc2ccc(-c3cccc(C(F)(F)F)c3)o2)C(=O)Cc2ccc(OC)cc2)c2cc(OCCCO)ccc2N1C(=O)Cc1ccc2ccccc2c1 (stereo partly drawn) 0.134
CO[C@H]1O[C@H](CO)[C@@H](OC(=O)c2ccc(Br)cc2)[C@@H]2OC(=O)[C@H](Cc3ccccc3)C/C=C/C[C@@H](Cc3ccccc3)C(=O)O[C@@H]12 -0.0017
O=C(CS)NCCCCCCNC(=O)[C@@H]1C[C@@H]2C(=O)NCC(=O)N2[C@@H]1c1ccc(O)cc1 -0.537
COCCOC(=O)N1C(=O)[C@@]2(c3cc(C#CCNC(N)=O)ccc31)[C@H](c1ccc(OCCO)cc1)N1[C@H](c3ccccc3)[C@H](c3ccccc3)OC(=O)[C@H]1[C@@H]2C(=O)NC[C@H](O)c1ccccc1 -1.56
CC(C)C[C@@H]1NC(=O)CNC(=O)[C@@]23C(=O)N[C@@H](Cc4ccccc4)C2[C@H](C)[C@@]2(C)O[C@H]2C3/C=C/C/C=C\CNC1=O (stereo partly drawn) -0.417
COCCOC(=O)N1C(=O)[C@@]2(c3cc(C#CC4(O)CCCCCC4)ccc31)[C@H](c1ccc(OCCO)cc1)N1[C@H](c3ccccc3)[C@H](c3ccccc3)OC(=O)[C@H]1[C@@H]2C(=O)Nc1nc2ccccc2s1 -0.337
